In all, about 5,500 compounds went through this assay and about 2,000 (36%) were called active. Another 18% or so got no clear call; they are omitted. No stated cut-off is given here; in the data, active means normalized growth mostly below about 0.91 (no sharp cut-off); inconclusive means no clear call, values can overlap the other calls; inactive means mostly above about 0.92. The list shows a part of the results.
Assay: chemical genetic growth profiling, strain panel (AID 1159580);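 further: tested at 20 µM; growth read once vehicle control cultures reached saturation at 30 °C; 1 = growth at the plate median or of vehicle wells; lower values mean less growth of the strain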
Conditions: growth OD

Measured: normalized growth

C=C1c2c(Cl)ccc(O)c2C(O)=C2C(=O)[C@]3(O)C(O)=C(C(N)=O)C(=O)[C@@H](N(C)C)[C@@H]3[C@@H](O)[C@H]12
inactive: S. cerevisiae deletion strains, locus YJR075W, strain HOC1, active compounds read low 0.96 | S. cerevisiae deletion strains, locus YKL009W, strain mrt4, active compounds read low 1 | S. cerevisiae deletion strains, locus YKL068W, active compounds read low 0.989 | S. cerevisiae deletion strains, locus YKL085W, strain MDH1 (second series), active compounds read low 0.971 | S. cerevisiae deletion strains, locus YKL085W, strain MDH1, active compounds read low 0.971 | S. cerevisiae deletion strains, locus YKL160W, strain elf1, active compounds read low 0.999 | S. cerevisiae deletion strains, locus YKL190W, strain CNB1, active compounds read low 0.979 | S. cerevisiae deletion strains, locus YKR001C, strain vps1, active compounds read low 0.917 | S. cerevisiae deletion strains, locus YKR026C, strain gcn3, active compounds read low 0.983 | S. cerevisiae deletion strains, locus YKR091W, strain srl3, active compounds read low 0.973 | S. cerevisiae deletion strains, locus YLL001W, strain dnm1, active compounds read low 1.01 | S. cerevisiae deletion strains, locus YLL026W, active compounds read low 0.996 | S. cerevisiae deletion strains, locus YLL041C, strain sdh2, active compounds read low 0.985 | S. cerevisiae deletion strains, locus YLR027C, strain aat2, active compounds read low 1 | S. cerevisiae deletion strains, locus YLR039C, strain RIC1, active compounds read low 0.968 | S. cerevisiae deletion strains, locus YLR058C, strain SHM2, active compounds read low 0.937 | S. cerevisiae deletion strains, locus YLR102C, strain apc9, active compounds read low 0.986 | S. cerevisiae deletion strains, locus YLR113W, strain HOG1, active compounds read low 1.01 | S. cerevisiae deletion strains, locus YLR221C, strain rsa3, active compounds read low 0.935 | S. cerevisiae deletion strains, locus YLR258W, strain gsy2, active compounds read low 0.948 | S. cerevisiae deletion strains, locus YLR262C, strain YPT6 (second series), active compounds read low 0.974 | S. cerevisiae deletion strains, locus YLR262C, strain YPT6, active compounds read low 0.997 | S. cerevisiae deletion strains, locus YLR320W, strain mms22, active compounds read low 0.926 | S. cerevisiae deletion strains, locus YLR330W, strain CHS5, active compounds read low 0.981 | S. cerevisiae deletion strains, locus YLR342W, strain FKS1 (second series), active compounds read low 0.875 | S. cerevisiae deletion strains, locus YLR342W, strain FKS1, active compounds read low 0.965 | S. cerevisiae deletion strains, locus YLR357W, strain rsc2, active compounds read low 0.895 | S. cerevisiae deletion strains, locus YLR370C, strain arc18, active compounds read low 0.988 | S. cerevisiae deletion strains, locus YLR371W, strain rom2, active compounds read low 0.987 | S. cerevisiae deletion strains, locus YLR384C, strain iki3, active compounds read low 0.988 | S. cerevisiae deletion strains, locus YLR418C, strain cdc73, active compounds read low 0.899 | S. cerevisiae deletion strains, locus YML016C, strain PPZ1, active compounds read low 0.968 | S. cerevisiae deletion strains, locus YML032C, strain rad52, active compounds read low 0.937 | S. cerevisiae deletion strains, locus YML120C, strain ndi1, active compounds read low 0.993 | S. cerevisiae deletion strains, locus YML124C, strain tub3, active compounds read low 0.977 | S. cerevisiae deletion strains, locus YMR078C, strain ctf18, active compounds read low 0.983 | S. cerevisiae deletion strains, locus YMR125W, strain sto1, active compounds read low 0.954 | S. cerevisiae deletion strains, locus YMR129W, active compounds read low 0.981 | S. cerevisiae deletion strains, locus YMR205C, strain PFK2, active compounds read low 0.998 | S. cerevisiae deletion strains, locus YMR223W, strain ubp8, active compounds read low 0.969 | S. cerevisiae deletion strains, locus YMR231W, strain pep5, active compounds read low 0.987 | S. cerevisiae deletion strains, locus YMR263W, strain SAP30, active compounds read low 0.957 | S. cerevisiae deletion strains, locus YMR307W, strain GAS1, active compounds read low 0.887 | S. cerevisiae deletion strains, locus YNL067W, strain RPL9B, active compounds read low 0.93 | S. cerevisiae deletion strains, locus YNL071W, strain lat1, active compounds read low 0.96 | S. cerevisiae deletion strains, locus YNL128W, strain TEP1, active compounds read low 0.936 | S. cerevisiae deletion strains, locus YNL153C, strain GIM3, active compounds read low 0.897 | S. cerevisiae deletion strains, locus YNL183C, strain NPR1, active compounds read low 0.947 | S. cerevisiae deletion strains, locus YNL233W, strain BNI4, active compounds read low 0.919 | S. cerevisiae deletion strains, locus YNL248C, strain rpa49, active compounds read low 0.921 | S. cerevisiae deletion strains, locus YNL250W, strain rad50, active compounds read low 0.96 | S. cerevisiae deletion strains, locus YNL271C, strain bni1, active compounds read low 0.961 | S. cerevisiae deletion strains, locus YNL298W, strain CLA4, active compounds read low 1 | S. cerevisiae deletion strains, locus YNL307C, strain MCK1, active compounds read low 0.965 | S. cerevisiae deletion strains, locus YNL322C, strain KRE1 (second series), active compounds read low 0.958 | S. cerevisiae deletion strains, locus YNL322C, strain KRE1, active compounds read low 0.985 | S. cerevisiae deletion strains, locus YNR049C, strain mso1, active compounds read low 0.971 | S. cerevisiae deletion strains, locus YNR052C, strain pop2, active compounds read low 0.99 | S. cerevisiae deletion strains, locus YOL006C, strain TOP1, active compounds read low 0.839 | S. cerevisiae deletion strains, locus YOL012C, strain htz1 0.807 | S. cerevisiae deletion strains, locus YOL147C, strain pex11, active compounds read low 0.975 | S. cerevisiae deletion strains, locus YOR001W, strain rrp6, active compounds read low 0.997 | S. cerevisiae deletion strains, locus YOR061W, strain CKA2, active compounds read low 0.973 | S. cerevisiae deletion strains, locus YOR069W, strain VPS5, active compounds read low 0.974 | S. cerevisiae deletion strains, locus YOR070C, strain gyp1, active compounds read low 0.951 | S. cerevisiae deletion strains, locus YOR080W, strain dia2, active compounds read low 0.988 | S. cerevisiae deletion strains, locus YOR083W, strain WHI5, active compounds read low 0.96 | S. cerevisiae deletion strains, locus YOR106W, strain vam3, active compounds read low 0.974 | S. cerevisiae deletion strains, locus YOR136W, strain idh2, active compounds read low 0.997 | S. cerevisiae deletion strains, locus YOR144C, strain elg1, active compounds read low 0.984 | S. cerevisiae deletion strains, locus YOR184W, strain ser1, active compounds read low 0.978 | S. cerevisiae deletion strains, locus YOR231W, strain MKK1, active compounds read low 0.972 | S. cerevisiae deletion strains, locus YOR265W, strain rbl2, active compounds read low 0.974 | S. cerevisiae deletion strains, locus YOR270C, strain vph1, active compounds read low 0.97 | S. cerevisiae deletion strains, locus YOR290C, strain snf2, active compounds read low 0.916 | S. cerevisiae deletion strains, locus YOR316C, strain cot1, active compounds read low 0.992 | S. cerevisiae deletion strains, locus YPL051W, strain arl3, active compounds read low 0.973 | S. cerevisiae deletion strains, locus YPL055C, strain LGE1, active compounds read low 0.94 | S. cerevisiae deletion strains, locus YPL078C, strain atp4, active compounds read low 1.02 | S. cerevisiae deletion strains, locus YPL106C, strain sse1, active compounds read low 0.898 | S. cerevisiae deletion strains, locus YPL240C, strain hsp82, active compounds read low 1 | S. cerevisiae deletion strains, locus YPL241C, strain CIN2, active compounds read low 0.978 | S. cerevisiae deletion strains, locus YPL256C, strain CLN2, active compounds read low 1.01 | S. cerevisiae deletion strains, locus YPR119W, strain clb2, active compounds read low 0.985 | S. cerevisiae deletion strains, locus YPR141C, strain kar3, active compounds read low 0.979 | S. cerevisiae deletion strains, locus YPR163C, strain tif3, active compounds read low 0.958 | S. cerevisiae deletion strains, locus YPR167C, strain met16, active compounds read low 0.977 | S. cerevisiae deletion strains, strain wtn01, active compounds read low 0.934 | S. cerevisiae strains, strain wild type, active compounds read low 0.95
active: S. cerevisiae deletion strains, locus YLR268W, strain sec22, active compounds read low 0.866 | S. cerevisiae deletion strains, locus YMR058W, strain fet3, active compounds read low 0.841 | S. cerevisiae deletion strains, locus YNL209W, strain ssb2, active compounds read low 0.924
